Compounds with a hit are over-represented: about 2% of the library has one in this group of screens.
STK33 kin inh = human STK33 kinase inhibition. Q9BYT3. ADP-Glo luminescence, MBP substrate. inhibition, % at 12.5 µM. 27,000 tested, 0.44% active. AID 2322; in the data active means inhibition above about 20%
Target sequence (Q9BYT3 whole entry, looked up): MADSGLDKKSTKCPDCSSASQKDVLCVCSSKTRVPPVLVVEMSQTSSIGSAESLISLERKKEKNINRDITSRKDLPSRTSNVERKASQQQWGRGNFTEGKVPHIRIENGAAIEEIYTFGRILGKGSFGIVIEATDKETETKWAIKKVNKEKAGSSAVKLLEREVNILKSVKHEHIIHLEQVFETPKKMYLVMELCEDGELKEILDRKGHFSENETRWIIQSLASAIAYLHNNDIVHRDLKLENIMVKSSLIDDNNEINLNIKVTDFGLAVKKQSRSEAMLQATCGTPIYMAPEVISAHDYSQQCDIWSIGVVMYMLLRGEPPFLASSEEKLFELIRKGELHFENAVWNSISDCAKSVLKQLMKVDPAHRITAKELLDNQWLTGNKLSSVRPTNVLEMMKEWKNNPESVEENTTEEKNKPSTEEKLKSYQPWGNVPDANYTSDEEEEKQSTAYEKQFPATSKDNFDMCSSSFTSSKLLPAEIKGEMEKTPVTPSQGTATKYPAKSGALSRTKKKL
p53 PUMA act = re-activators of the mutant p53 pathway. AID 624151. 28,000 tested, 1.5% active. activation, % at 9.98 µM. SW480 PUMA-promoter luciferase, p53 mutant reactivation; in the data active means activation above about 52%
ID4 binder = binds human ID4 protein on microarray | P47928 | small molecule microarray, Flag-ID4 binding, fluorescence F/B | calls only | 31,000 tested, 1.2% active; call rule not given here;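 further: a binder raises fluorescence above local background on the spot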
Numbers without * were called inactive; i = inactive; ? = inconclusive; nt = no result shown; + = active, no number.

SMILES	STK33 kin inh	p53 PUMA act	ID4 binder
COC(=O)c1c(N)oc2c(-c3cccc(C(F)(F)F)c3)c3c(C(=O)OC)c(N)oc3cc12	nt	-6	i
COCC(=O)N(C)C[C@H]1Oc2cc(C#CC3CC3)ccc2S(=O)(=O)N([C@@H](C)CO)C[C@@H]1C	nt	-5	nt
CN1CCN(C(=O)c2nc3ccc(Cl)cc3[nH]2)CC1	nt	57*	i
CCCCC/C=C\C/C=C\C/C=C\CCCCCCC(=O)O	nt	12	+
N#Cc1cccc(NC(=O)CCCN2C(=O)c3ccccc3C2=O)c1	0	12	+
C[C@@H]1CN([C@@H](C)CO)C(=O)c2cc(-c3ccncc3)cnc2O[C@H]1CN(C)Cc1ccc(Oc2ccccc2)cc1	nt	-18	+
Cc1ccc(Cl)c(OCC(=O)NCc2ccco2)c1	-5	?	i
C[C@H](CO)N1C[C@H](C)[C@@H](CN(C)Cc2ccc(C(=O)O)cc2)Oc2ccc(NC(=O)CCCN(C)C)cc2C1=O	nt	-1	i
O=C(CSc1nnc(-c2ccccc2)o1)Nc1cccc(F)c1	-1	78*	i
C[C@@H]1CN([C@H](C)CO)C(=O)c2cc(-c3cccnc3)cnc2O[C@H]1CN(C)C	nt	nt	i
COCC1CC(c2ccccc2)OC(c2ccc(NC(=O)CCCCCCC(=O)O)cc2)O1 (configuration not stated)	nt	nt	+
COc1cccc(C(=O)COc2ccc(NC(=O)c3ccccc3C)cc2)c1	-2	0	i
COc1cc2nc(SCC(N)=O)n3nc(CCn4c(C)nc5ccccc54)nc3c2cc1OC	nt	14	i
CCCn1nnc(NC(=O)C(C)Oc2ccc(Cl)cc2Cl)n1 (configuration not stated)	3	-3	i
COc1cc(CO)ccc1OCC(=O)Nc1ccc(Br)cc1	2	?	i
O=C(O)c1cn(C2CC2)c2cc(N3CCNCC3)c(F)cc2c1=O	-2	nt	i
CSc1cccc(NC(=O)CSc2nnc(-c3ccc(Br)cc3)o2)c1	0	48	i
CC(C(=O)O)c1ccc(C(=O)c2cccs2)cc1 (configuration not stated)	0	nt	i
CN(Cc1ccccc1)CC1CC(c2ccccc2)OC(c2ccc(NC(=O)CCCCCCC(=O)O)cc2)O1 (configuration not stated)	nt	nt	+
O=C(CCc1ccc(O)cc1)CC(CCc1ccc(O)cc1)O[C@@H]1O[C@H](CO)[C@@H](O)[C@H](O)[C@H]1O (some centres not stated)	0	nt	i
Cc1ccc(N(C(C)C(=O)Nc2ccc(C(F)(F)F)cc2)S(C)(=O)=O)cc1 (configuration not stated)	-3	5	i
C=C(C(=O)O)C(CCCCCCO)C(=O)O (configuration not stated)	-6	-5	+
COc1cc2c(c(OC)c1OC)CCc1cc(O)c(O)cc1-2	21*	1	nt
C[C@@H]1CN([C@H](C)CO)C(=O)c2cc(-c3ccncc3)cnc2O[C@H]1CN(C)C(=O)NC1CCCC1	nt	5	+
CC(=O)Nc1ccc(NC(=O)COc2ccccc2C(=O)Nc2cccc(C)c2C)cc1	-4	-15	+
SMILES	STK33 kin inh	p53 PUMA act	ID4 binder
CS(=O)(=O)Nc1ccc(C(=O)NCc2cccnc2)cc1	0	8	i
O=C(COc1ccc(Cl)cc1Cl)Nc1c[nH]c(=O)[nH]c1=O	-2	5	i
Cc1cc2nc(-c3cccc(NC(=O)COc4ccc(Cl)cc4)c3C)oc2cc1C	5	-32	i
Cc1cc(=O)oc2cc(NC(=S)NCCCN3CCCC3=O)ccc12	-1	39	i
C[C@@H]1CN([C@@H](C)CO)C(=O)c2cc(NC(=O)CCCN(C)C)ccc2O[C@@H]1CN(C)C(=O)Nc1cccc2ccccc12	nt	-7	i
C=C1C(=O)O[C@@H]2C[C@@]3(C)CC(=O)C=C(C)C3C[C@H]12 (some centres not stated)	1	nt	nt
Cc1cc(C)nc(SCC(O)COc2ccccc2)n1 (configuration not stated)	2	?	i
CCN(CC(=O)Nc1cccc([N+](=O)[O-])c1)S(=O)(=O)c1ccc(F)cc1	4	3	i
COc1ccc(NC(=S)NCCc2ccccc2OC)c(OC)c1	0	17	+
O=C(Nc1cc(-c2ccc(Cl)cc2)nn1-c1ccc(F)cc1)C1CCC1	nt	1	i
O=C(NCc1ccccn1)C(=O)Nc1ccccc1F	-1	61*	i
